These results are taken from PubChem BioAssay (NCATS).

Where “and” joins values, the source holds several entries; their conditions need not be identical. Identical values can stand only once. Records with an inconclusive call do not appear. A number with no mark means an inactive call. Calls of active or inactive are those of the source. Calls come from the whole dose curve; as a rule, active = well fitted inhibition curve with a large enough effect; inconclusive = small, poorly fitted or top-dose-only effect; inactive = flat fitted curve, though single readings scatter.
% is set by controls: 0 for no effect and ±100 for the full control effect; potency is the fitted concentration of half-maximal effect.

System in one experiment: not listed separately
Nature of the experiment: Drug repurposing screens with cells derived from glioblastoma tumor samples (AID 1345199). Note: nearly all actives have a fitted effect of over 40% in size. The note with it: GBM patient neurospheres viability, ATP luminescence, 48 h; tumour line B. Put shortly: (§1)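 Four patient lines of CD133+ GBM neurospheres were screened at several concentrations; hits were retested in those lines plus three slower-growing GBM lines, using 48-hour treatment and ATP-based viability.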
Regarding `CCCCCCCCCCCC[N+](C)(C)CCOc1ccccc1`, the Potency is 15.8 µM (active).
`Clc1ccc(C(OCCN2CCCCC2)c2ccccc2)cc1` (stereo unspecified): the Potency was 10 µM (active).
The same measure, in the same setting: next, `CN(C)C(=S)SSC(=S)N(C)C`: 35.5 µM (active).

Staying with this experiment, now noted: GBM patient neurospheres viability, ATP luminescence, 48 h; tumour line D.
With `CCCCCCCCCCCC[N+](C)(C)CCOc1ccccc1`, the Potency was 11.2 µM (active).
The same measure, in the same setting: with `Clc1ccc(C(OCCN2CCCCC2)c2ccccc2)cc1` (stereo unspecified) the figure was 7.08 µM (active); with `CC[C@H](O)C(C[C@H](C)N(C)C)(c1ccccc1)c1ccccc1`, 70.8 µM (active); with `Clc1ccc(CO/N=C(\Cn2ccnc2)c2ccc(Cl)cc2Cl)c(Cl)c1`, 11.2 µM (active).

The test system of the next experiment is astro (control astrocytes). The experiment is described as above. The note with it: viability, ATP luminescence, 48 h; series mostly up to 45.9 µM; activity, negative = cell killing: at the top concentration. The essentials: as §1
As to `CCCCCCCCCCCC[N+](C)(C)CCOc1ccccc1`, the Potency is 20 µM (active).
Regarding `CC(CC(C#N)(c1ccccc1)c1ccccc1)N(C)C` (stereo unspecified), the “activity, negative = cell killing” value was -16% [at 91.6 µM].
As to `COc1cc(CC(C)N)c(OC)cc1Br` (stereo unspecified), the Potency entry is “inactive”.
Still for that read-out and setting: with `CCC1(c2cnc[nH]2)Cc2ccccc2C1` the entry was “inactive”.
Turning to `CC(C)=CCN1CC[C@@]2(C)c3cc(O)ccc3C[C@@H]1[C@@H]2C`, the “activity, negative = cell killing” value is -17.8% [at 91.6 µM].
Same read-out and setting: with `CC1N=C(N)OC1c1ccccc1` (stereo unspecified) the figure was -8.77% [at 91.6 µM]; with `Clc1ccc(C(OCCN2CCCCC2)c2ccccc2)cc1` (stereo unspecified), -25.6% [at 21.2 µM].
Consider `CN1CCc2cc(Cl)c(O)cc2[C@H]2c3ccccc3CC[C@@H]21`, for which the “activity, negative = cell killing” value was -23.4%.
Regarding `CCCC(C)C1(CC)C(=O)N=C(S)NC1=O` (stereo unspecified), the “activity, negative = cell killing” value was -10.5%.
Take `CCCN(CCC)CCc1c[nH]c2ccccc12`: the “activity, negative = cell killing” value is -18% [at 91.6 µM].
Still for that read-out and setting: with `COc1ccc2c3c1O[C@H]1[C@@H](O)C=C[C@H]4[C@@H](C2)N(C)CC[C@@]341` the figure was -10.7% [at 91.6 µM]; with `Cc1c(Cl)c(=O)oc2cc(OP(=O)(OCCCl)OCCCl)ccc12`, -18%; with `C[C@H](N)[C@H](O)c1ccc(O)c(O)c1`, -23.3%.
With `CC[n+]1c(-c2ccccc2)c2cc(N)ccc2c2ccc(N)cc21`, the Potency was 8.91 µM (active) and 12.6 µM (active).
